The record followed here is PubChem BioAssay.

The source made the active and inactive calls.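 The calls were made as follows: active = fluorescence slope after compound addition differing from the mean of all screened samples at 99.7% confidence, in either direction; inactive = the rest.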

The target in this test is Alpha-2C adrenergic receptor (Homo sapiens) (UniProt P18825). As to the kind of experiment: modulators of alpha2C/GIRK thallium flux, primary screen, cell-based, HEK293 alpha2C/GIRK1/2 (AID 624).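 Also: slope of fluorescence ratio to pre-addition baseline per second over 15 to 24 s.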 As to conditions: thallium flux BTC fluorescence, at 10 µM, actives lie on both sides.
Sequence of Alpha-2C adrenergic receptor (Homo sapiens) (P18825 whole entry, looked up): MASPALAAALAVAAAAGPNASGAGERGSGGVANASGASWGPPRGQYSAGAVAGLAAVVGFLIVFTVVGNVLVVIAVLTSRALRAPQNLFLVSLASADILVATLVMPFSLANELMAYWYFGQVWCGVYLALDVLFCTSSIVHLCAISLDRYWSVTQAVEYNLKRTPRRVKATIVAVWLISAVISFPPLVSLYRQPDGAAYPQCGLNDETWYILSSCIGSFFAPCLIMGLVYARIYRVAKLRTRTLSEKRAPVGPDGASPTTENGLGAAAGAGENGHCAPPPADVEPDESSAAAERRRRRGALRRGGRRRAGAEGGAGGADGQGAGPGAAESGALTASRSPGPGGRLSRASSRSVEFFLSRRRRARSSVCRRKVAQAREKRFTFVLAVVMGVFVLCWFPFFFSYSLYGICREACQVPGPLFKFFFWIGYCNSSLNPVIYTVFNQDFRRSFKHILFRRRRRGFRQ
Consider `Cc1ccc2c(CC(=O)OCc3csc(C)n3)coc2c1`, for which the slope is 0.00641 (inactive).
Take `O=C(Nc1ccccc1)c1cnc2n(c1=O)CCS2`: the slope is 0.0079 (inactive).
For `Cc1cccc(C2c3c(n(C)c(=O)n(C)c3=O)N=C3c4ccccc4C(=O)C32)c1` (stereo not given), the slope was 0.00343 (inactive).
Under `CC1CC(C)CN(CCCNC(=O)c2ccc3c(c2)NC(=O)C(N2CCCCC2)S3)C1` (stereo not given) stands 0.00531 (inactive); under `O=C(Nc1cccnc1)c1noc2c1CCCCC2`, 0.00304 (inactive).
Under `O=C(OCc1nnc(-c2ccc(Cl)cc2)o1)c1ccc(=O)n(Cc2ccccc2)n1` stands 0.00426 (inactive); under `CC1CCN(C(=O)CSc2nc3ccccc3[nH]2)CC1`, 0.00679 (inactive); under `O=C(Nc1ccc2snnc2c1)N1CCSCC1`, 0.00608 (inactive).
Turning to `Cc1cccc(NS(=O)(=O)c2cc(C(=O)OCC(=O)Nc3cc(C)on3)ccc2C)c1`, the slope is 0.00536 (inactive).
Regarding `COc1ccc(-c2nc3c(c(SCC(=O)N4CCOCC4)n2)COC(C)(C)C3)cc1`, the slope is 0.00848 (inactive).
The value for `CNS(=O)(=O)c1cccc(C(=O)OCC(=O)c2cc(C)n(-c3ccc4c(c3)OCO4)c2C)c1` was 0.0143 (active).
Under `Cc1nc(CCNS(=O)(=O)c2cccs2)cs1` stands 0.00608 (inactive).
On to `O=C(O)CCc1ccc(-c2ccc(F)cc2)n1CC(=O)O`, for which the slope was 0.00527 (inactive).
For `CCOc1ccccc1N(CC(=O)N1CCOCC1)S(=O)(=O)c1ccccc1`, the slope was 0.00315 (inactive).
The value for `Cc1onc(-c2ccccc2)c1C(=O)Nc1sc2c(c1C(N)=O)CCC2` was 0.00375 (inactive).
